Unmarked numbers belong to inactive results. Inconclusive results are not listed. Activity calls are given as the source filed them. Unless noted, calls come from the whole dose curve; as a rule, active = well fitted curve in the direction sought with a large enough effect; inconclusive = small, poorly fitted or top-dose-only effect, or another doubt; inactive = no such curve, though single readings can be large; an effect the other way counts as inactive or inconclusive.

The nature of assay [1]: qHTS assay to identify small molecule inhibitors of chordoma cells - UCH-2 (AID 1259356). Note: series mostly up to about 46 µM; % is set by controls: 0 for no effect and ±100 for the full control effect. For orientation: qHTS replaces the single test concentration by a dilution series.
Assay [2] has as its target Atrial natriuretic peptide receptor 1 (Homo sapiens) (UniProt P16066). In words: Natriuretic polypeptide receptor (hNpr1) antagonism - Pilot screen (AID 1347049; calls by dose curve;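 note: agonist-evoked cGMP luminescence read 20 min after hNppA addition; series mostly up to about 58 µM; % is set by controls: 0 for no effect and ±100 for the full control effect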). In a few lines: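 HEK293 cells expressing hNpr1 and GloSensor cGMP luciferase, 1500/well, loaded with 2% GloSensor reagent 2 h, compound 30 min at room temperature; luminescence read before and 20 min after 0.1 nM hNppA stimulation.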

The target in assay [3] is Atrial natriuretic peptide receptor 2 (Homo sapiens) (UniProt P20594). In words: Natriuretic polypeptide receptor (hNpr2) antagonism - Pilot subtype selectivity assay (AID 1347050; calls by dose curve; note: potency is the fitted concentration of half-maximal effect). In a few lines:
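HEK293 cells expressing hNpr2 and a GloSensor cGMP luciferase sensor, 1500/well, preloaded 2 h with 2% GloSensor reagent, compound 30 min, then 1 nM hNppC for 20 min. Antagonism from luminescence after versus baseline pre-read; LOPAC in 1:5 titrations.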

Assay [4] can be described thus: NS1 protein of Zika virus - qHTS assay to identify small molecule inhibitors in human HEK 293 cells (AID 1347053).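 For activity change, negative = inhibition: series mostly up to about 46 µM; plate controls were infected untreated cells for no effect and uninfected cells for full effect.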 Note: nearly all actives have a fitted effect of over 55% in size. Note: potency is the fitted concentration of half-maximal effect. In a few lines:
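Inhibition of NS1 expression was scored in HEK 293 cells given compound 1 h ahead of MR766 virus (MOI = 0.5). Following 24 h at 37 C, two anti-NS1 antibodies generated a TR-FRET signal, scaled between uninfected and infected controls.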

In assay [5] the target is T1, Tyrosine-protein phosphatase non-receptor type substrate 1 (Homo sapiens) + Leukocyte surface antigen CD47 (Homo sapiens) (UniProt P78324+Q08722). In words: CD47-SIRPalpha protein protein interaction - LANCE assay qHTS validation (AID 1347057; active = well fitted curve in the direction sought with a large enough effect in the signal ratio, with a control signal flat, not every such curve was filed as active; the % refers to the signal ratio; note: series mostly up to about 38 µM; 0% is about no effect). In a few lines:
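First, His-tagged CD47 and Eu-labelled anti-His antibody met the compound for 30 min; next, site-specifically biotinylated SIRPalpha was added for 30 min; finally streptavidin-APC was added before reading the TR-FRET ratio.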
Background: Time-resolved FRET reads energy transfer from a long-lived donor to a nearby acceptor.

The target in assay [6] is T1, Tyrosine-protein phosphatase non-receptor type substrate 1 (Homo sapiens) + Leukocyte surface antigen CD47 (Homo sapiens). In words: CD47-SIRPalpha protein protein interaction - HTRF assay qHTS validation (AID 1347058; active = well fitted curve in the direction sought with a large enough effect in the signal ratio, not every such curve was filed as active; the % refers to the signal ratio;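 note: recombinant soluble extracellular CD47 with His tag and biotinylated SIRPalpha domains; series mostly up to about 38 µM; 0% is about no effect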). In a few lines:
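TR-FRET read (Ch1/Ch2 ratio) of soluble extracellular CD47 and Avi-biotinylated SIRPalpha domains in PBS pH 7.4 with 0.05% IGEPAL; 7-point compound titration. Sequential 30 min room-temperature steps; non-biotinylated SIRPalpha as control inhibitor.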

Assay [7] shares this target. Kind of assay: CD47-SIRPalpha protein protein interaction - Alpha assay qHTS validation (AID 1347059).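 Note: bead proximity luminescence from CD47 binding SIRPalpha after compound preincubation with SIRPalpha; % is set by controls: 0 for no effect and ±100 for the full control effect.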 The gist of the method: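 Biotinylated Avi-tagged SIRPalpha (25 nM) preincubated 30 min with compound, then His-tagged CD47 (12.5 nM) added 30 min; AlphaScreen with Ni-NTA acceptor and streptavidin donor beads. PBS pH 7.4, 0.05% IGEPAL, room temperature; 7-point titrations.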

The target in assay [8] is Parathyroid hormone/parathyroid hormone-related peptide receptor (Homo sapiens) (UniProt Q03431). Kind of assay: qHTS for PTHR1 Agonists: Optimization Screen against the NCGC LOPAC library (AID 1347079).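 Note: GloSensor cAMP luminescence in HEK-293 GP2 cells expressing human PTHR1 with IBMX; 0% is about no effect.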 The gist of the method: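 Compounds were tested across a qHTS titration. PTHR1-expressing GP2 cells report cAMP rises via GloSensor luminescence after 1 hr compound exposure at 37C with IBMX present.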

Assay [9] is described as follows: qHTS of pediatric cancer cell lines to identify multiple opportunities for drug repurposing: Primary screen for DAOY cells (AID 1347090).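 Note: series mostly up to about 46 µM; plate controls were DMSO for no effect and bortezomib for full effect; nearly all actives have a fitted effect of over 55% in size.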 The gist of the method: (§1)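 Viability measured as metabolically active cells via CellTiter-Glo luminescence following 48 hours of compound exposure, 11-point dilutions in confirmatory testing. 500-1,000 cells/well plated 5 hours before dosing; controls were DMSO and 2.3 µM bortezomib.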

The nature of assay [10]: qHTS of pediatric cancer cell lines to identify multiple opportunities for drug repurposing: Primary screen for SJ-GBM2 cells (AID 1347091).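 Note: plate controls were DMSO neutral control for no effect and bortezomib for full effect.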 In a few lines:
as §1

The nature of assay [11]: Natriuretic polypeptide receptor (hNpr1) antagonism - Pilot counterscreen GloSensor control cell line (AID 1347045; calls by dose curve; note: series mostly up to about 38 µM; % is set by controls: 0 for no effect and ±100 for the full control effect). The gist of the method:
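This counterscreen uses HEK293 cells expressing the GIP/pGS-40F cGMP biosensor. Compound-treated cells are challenged with 50 uM sodium nitroprusside, and the luciferase signal is compared before and after stimulation.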
A general note: Counterscreens check selectivity or assay interference.

The nature of assay [12]: P-glycoprotein substrates identified in KB-8-5-11 adenocarcinoma cell line, qHTS therapeutic library screen (AID 1346987). Note: series mostly up to about 44 µM; % is set by controls: 0 for no effect and ±100 for the full control effect; nearly all actives have a fitted effect of over 65% in size. The gist of the method:
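P-gp-mediated resistance screen: KB-8-5-11 cells treated 72 h with compounds in dose-response. CellTiter-Glo viability.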

Assay [13] is described as follows: qHTS of pediatric cancer cell lines to identify multiple opportunities for drug repurposing: Primary screen for TC32 cells (AID 1347089). Note: % is set by controls: 0 for no effect and ±100 for the full control effect; nearly all actives have a fitted effect of over 60% in size. The gist of the method:
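qHTS, TC32, 48 h drug treatment, CellTiter-Glo luminescence as a proxy for metabolically active cells; primary top concentration 46 µM (MIPE 11-pt, NPC 8-pt); confirmatory 11-pt.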

Atrial natriuretic peptide receptor 1 (Homo sapiens), sequence (P16066 whole entry, looked up): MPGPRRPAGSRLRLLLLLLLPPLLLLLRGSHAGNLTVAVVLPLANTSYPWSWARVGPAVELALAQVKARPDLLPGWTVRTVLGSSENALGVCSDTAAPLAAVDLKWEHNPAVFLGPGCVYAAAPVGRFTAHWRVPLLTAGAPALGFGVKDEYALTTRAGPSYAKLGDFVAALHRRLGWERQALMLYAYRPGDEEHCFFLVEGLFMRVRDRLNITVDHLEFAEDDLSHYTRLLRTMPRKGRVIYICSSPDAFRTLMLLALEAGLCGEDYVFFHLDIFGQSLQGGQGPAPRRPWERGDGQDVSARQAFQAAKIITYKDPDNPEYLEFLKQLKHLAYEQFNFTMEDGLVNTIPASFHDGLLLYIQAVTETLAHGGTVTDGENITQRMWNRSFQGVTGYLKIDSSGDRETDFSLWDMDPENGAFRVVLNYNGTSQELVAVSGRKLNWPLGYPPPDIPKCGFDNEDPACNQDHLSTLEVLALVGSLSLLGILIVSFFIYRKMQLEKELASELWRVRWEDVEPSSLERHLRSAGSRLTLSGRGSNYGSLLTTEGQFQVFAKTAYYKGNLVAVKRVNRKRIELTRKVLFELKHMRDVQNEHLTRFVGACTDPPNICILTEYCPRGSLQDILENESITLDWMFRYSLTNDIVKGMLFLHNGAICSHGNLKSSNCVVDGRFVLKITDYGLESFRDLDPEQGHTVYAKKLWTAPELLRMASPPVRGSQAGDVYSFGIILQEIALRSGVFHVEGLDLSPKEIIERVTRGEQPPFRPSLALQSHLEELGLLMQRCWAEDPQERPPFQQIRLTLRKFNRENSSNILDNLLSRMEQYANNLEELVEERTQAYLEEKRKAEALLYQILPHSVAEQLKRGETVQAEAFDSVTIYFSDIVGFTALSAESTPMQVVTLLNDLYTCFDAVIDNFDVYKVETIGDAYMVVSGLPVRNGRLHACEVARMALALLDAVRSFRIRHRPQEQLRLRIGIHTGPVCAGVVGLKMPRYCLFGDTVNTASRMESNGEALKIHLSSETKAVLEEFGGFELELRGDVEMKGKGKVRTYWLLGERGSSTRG
Parathyroid hormone/parathyroid hormone-related peptide receptor (Homo sapiens), sequence (Q03431 whole entry, looked up): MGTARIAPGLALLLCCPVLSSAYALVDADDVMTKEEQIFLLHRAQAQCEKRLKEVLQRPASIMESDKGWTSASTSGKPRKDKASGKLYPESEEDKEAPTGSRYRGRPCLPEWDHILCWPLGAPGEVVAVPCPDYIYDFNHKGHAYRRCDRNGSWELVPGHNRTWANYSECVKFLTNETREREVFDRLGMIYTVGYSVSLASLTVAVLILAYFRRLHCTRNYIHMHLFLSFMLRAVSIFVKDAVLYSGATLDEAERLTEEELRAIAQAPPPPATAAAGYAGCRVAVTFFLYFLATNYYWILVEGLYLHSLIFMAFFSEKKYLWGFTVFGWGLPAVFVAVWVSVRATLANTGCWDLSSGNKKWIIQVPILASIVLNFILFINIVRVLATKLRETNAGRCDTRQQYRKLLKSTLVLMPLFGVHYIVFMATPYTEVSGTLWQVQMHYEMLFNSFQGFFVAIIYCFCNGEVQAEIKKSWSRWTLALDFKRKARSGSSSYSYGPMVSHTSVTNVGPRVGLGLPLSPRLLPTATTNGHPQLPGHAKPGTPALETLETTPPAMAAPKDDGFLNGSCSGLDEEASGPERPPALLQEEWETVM
Atrial natriuretic peptide receptor 2 (Homo sapiens), sequence (P20594 whole entry, looked up): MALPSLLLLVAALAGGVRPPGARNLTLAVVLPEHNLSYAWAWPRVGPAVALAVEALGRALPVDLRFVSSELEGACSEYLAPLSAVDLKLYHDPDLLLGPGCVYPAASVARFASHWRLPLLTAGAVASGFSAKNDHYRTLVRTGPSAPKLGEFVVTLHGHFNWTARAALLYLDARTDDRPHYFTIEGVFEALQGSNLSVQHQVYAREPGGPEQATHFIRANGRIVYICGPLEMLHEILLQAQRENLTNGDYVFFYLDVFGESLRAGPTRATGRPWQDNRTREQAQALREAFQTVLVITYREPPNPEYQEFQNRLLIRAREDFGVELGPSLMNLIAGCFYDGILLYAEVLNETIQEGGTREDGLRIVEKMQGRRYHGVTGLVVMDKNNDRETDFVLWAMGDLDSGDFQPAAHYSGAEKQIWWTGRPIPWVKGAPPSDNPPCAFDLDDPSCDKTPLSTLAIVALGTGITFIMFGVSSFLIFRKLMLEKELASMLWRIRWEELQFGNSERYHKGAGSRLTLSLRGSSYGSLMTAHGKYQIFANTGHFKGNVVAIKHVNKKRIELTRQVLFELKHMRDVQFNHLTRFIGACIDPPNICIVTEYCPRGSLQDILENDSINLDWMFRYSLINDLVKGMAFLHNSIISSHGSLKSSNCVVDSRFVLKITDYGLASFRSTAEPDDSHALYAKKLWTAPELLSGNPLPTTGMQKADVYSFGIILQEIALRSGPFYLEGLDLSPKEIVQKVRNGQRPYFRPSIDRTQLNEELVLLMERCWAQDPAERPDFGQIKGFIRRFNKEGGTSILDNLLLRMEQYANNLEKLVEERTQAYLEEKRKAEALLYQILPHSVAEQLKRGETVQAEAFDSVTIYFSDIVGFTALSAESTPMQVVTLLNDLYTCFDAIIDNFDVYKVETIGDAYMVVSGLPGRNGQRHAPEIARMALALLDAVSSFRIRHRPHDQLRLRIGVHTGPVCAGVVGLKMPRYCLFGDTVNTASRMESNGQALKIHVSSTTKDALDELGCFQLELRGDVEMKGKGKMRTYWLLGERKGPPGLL
T1 sequence (P78324 whole entry, looked up): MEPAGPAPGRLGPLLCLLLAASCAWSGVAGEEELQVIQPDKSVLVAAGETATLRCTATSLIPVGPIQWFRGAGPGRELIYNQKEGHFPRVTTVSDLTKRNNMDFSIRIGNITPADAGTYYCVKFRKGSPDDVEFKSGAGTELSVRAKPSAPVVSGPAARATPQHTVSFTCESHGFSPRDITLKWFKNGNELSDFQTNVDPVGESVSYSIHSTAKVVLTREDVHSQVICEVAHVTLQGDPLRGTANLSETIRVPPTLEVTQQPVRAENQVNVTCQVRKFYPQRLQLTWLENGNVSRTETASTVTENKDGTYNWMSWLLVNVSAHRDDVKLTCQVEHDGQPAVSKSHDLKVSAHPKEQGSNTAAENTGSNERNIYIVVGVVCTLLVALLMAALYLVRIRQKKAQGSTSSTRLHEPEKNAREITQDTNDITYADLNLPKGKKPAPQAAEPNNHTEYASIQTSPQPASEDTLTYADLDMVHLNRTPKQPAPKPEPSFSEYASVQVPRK
T1 sequence (Q08722 whole entry, looked up): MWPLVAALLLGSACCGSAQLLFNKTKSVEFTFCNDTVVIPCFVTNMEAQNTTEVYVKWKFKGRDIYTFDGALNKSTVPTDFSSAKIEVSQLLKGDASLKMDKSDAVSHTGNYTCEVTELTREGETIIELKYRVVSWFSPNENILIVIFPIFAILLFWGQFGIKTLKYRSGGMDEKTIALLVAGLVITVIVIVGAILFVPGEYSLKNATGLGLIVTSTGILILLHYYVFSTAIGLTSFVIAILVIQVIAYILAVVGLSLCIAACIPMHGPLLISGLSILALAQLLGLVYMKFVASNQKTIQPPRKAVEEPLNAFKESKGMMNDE

On to `NC(=O)c1ncn([C@@H]2O[C@H](CO)[C@@H](O)[C@H]2O)n1`, for which the compound was called inactive in [1], in assay [2], in [5], in [6] and in assay [7]. Further, the Potency result in [3], in assay [4], in assay [8], in assay [9] and in [10] was “inactive” throughout.

As for `CN(C)CCCN1c2ccccc2Sc2ccc(Cl)cc21`, the compound was called inactive in assay [1], in assay [11], in assay [2] and in assay [5]. Also, the Potency was 14.7 µM (active) in [3] and 7.08 µM (active) in assay [4]. In assay [8], the Potency entry is “inactive”.

On to `O=C(O)CC(O)C(=O)O` (stereo not drawn), for which the compound was classed as inactive in assay [1]. The Potency result in assay [12], in assay [4], in assay [13], in assay [9] and in [10] was “inactive” throughout.

With `CC1=C(/C=C/C(C)=C/C=C/C(C)=C/C(=O)O)C(C)(C)CCC1`, the compound was called inactive in assay [1], in assay [2], in [5], in assay [6] and in [7]. Also, the Potency result in [3], in assay [4], in assay [8], in assay [13], in assay [9] and in [10] was “inactive” in each case.

Take `CCCCCCCCCCCCCCCCCCOCC(O)CO` (stereo not drawn): in assay [1], the compound was called inactive. The Potency entry in [12], in [4], in assay [13], in assay [9] and in [10] was “inactive” each time.

Regarding `CCCCOc1cc(C(=O)OCCN(CC)CC)ccc1N`, in assay [1], the call was inactive. For the same compound, the Potency entry in assay [12], in assay [4], in assay [9] and in assay [10] was “inactive” in each case.

Regarding `Oc1ccc(C(O)CNCCCCCCNCC(O)c2ccc(O)c(O)c2)cc1O` (stereo not drawn), the compound was called inactive in [1]. For the same compound, the Potency result in [12], in assay [4], in assay [13], in [9] and in assay [10] was “inactive” throughout.

With `O=c1cc[nH]c(=O)[nH]1`, the compound was classed as inactive in [1]. Also, the Potency entry in assay [12], in assay [4], in assay [13], in assay [9] and in assay [10] was “inactive” each time.

As to `CNCCCC1c2ccccc2C=Cc2ccccc21`, the call in assay [1], in assay [11], in assay [2], in assay [5] and in [7] was inactive. For the same compound, the Potency entry in [4], in [8] and in assay [13] was “inactive” throughout.

On to `O=C(CCCN1CCN(c2ccccn2)CC1)c1ccc(F)cc1`, for which the result in [1] was inactive. Besides, the Potency entry in [12], in [4], in assay [9] and in [10] was “inactive” in each case.

For `C=CCn1c(=O)n([C@@H]2O[C@H](CO)[C@@H](O)[C@H]2O)c2nc(N)[nH]c(=O)c21`, the result in [1] was inactive. In addition, the Potency result in assay [12], in assay [4], in assay [13], in [9] and in assay [10] was “inactive” throughout.

For the compound `Cc1ncc([N+](=O)[O-])n1CC(O)CCl` (stereo not drawn), the call in assay [1] was inactive. The Potency result in assay [12], in [4], in assay [13], in assay [9] and in assay [10] was “inactive” each time.

For `CC(C)(C)C(=O)NCCCC(=O)O`, the result in [1] was inactive. In addition, the Potency entry in [12], in assay [4], in assay [13], in [9] and in assay [10] was “inactive” each time.

Take `CN(C)CCN(Cc1ccccc1)c1ccccn1`: the compound was classed as inactive in assay [1]. For the same compound, the Potency result in assay [12], in assay [4], in [13], in assay [9] and in assay [10] was “inactive” throughout.

Consider `CC1(C)OC(=O)NC1=O`, for which the outcome in assay [1] was inactive. Also, the Potency result in [12], in [4], in assay [9] and in assay [10] was “inactive” each time.

Regarding `Cc1cc2nc3c(=O)[nH]c(=O)nc-3n(C[C@H](O)[C@H](O)[C@H](O)CO)c2cc1C`, the call in [1] was inactive. Moreover, the Potency result in assay [12], in [4], in assay [13], in assay [9] and in assay [10] was “inactive” in each case.

As to `O=C1O[C@H]([C@@H](O)CO)C(O)=C1O`, the compound was called inactive in assay [1]. The Potency entry in assay [12], in assay [4], in [13], in assay [9] and in [10] was “inactive” each time.

On to `COc1cc(C)c(Cc2cnc(N)nc2N)cc1OC`, for which, in assay [1], the call was inactive. Moreover, the Potency entry in assay [12], in assay [4], in assay [13], in [9] and in [10] was “inactive” in each case.

Turning to `NCCNCCNCCNCCN`, the outcome in [1] was inactive. Besides, the Potency result in assay [12] was “inactive”. The activity change, negative = inhibition in [4] is -10.7% [at 9.2 µM]. Further, the values for the activity change, negative = cytotoxic in [13], in [9] and in assay [10] were 6.7% [at 9.17 µM], -7.74% [at 9.22 µM] and 0.237% [at 9.22 µM], respectively.

For the compound `CC(CN(C)C)CN1c2ccccc2CCc2ccccc21` (stereo not drawn), the compound was classed as inactive in assay [1], in [11], in assay [2], in [5], in [6] and in assay [7]. Further, the Potency entry in assay [4], in assay [8], in assay [13] and in assay [9] was “inactive” in each case.

Turning to `CCN(CC)C(C)CN1c2ccccc2Sc2ccccc21` (stereo not drawn), the compound was classed as inactive in assay [1], in [11], in assay [2], in [5] and in assay [7]. Also, the Potency result in assay [3], in [4], in [8], in assay [9] and in assay [10] was “inactive” each time.

Source of the values: PubChem BioAssay (NCATS).
